Experimental findings from PubChem BioAssay AID1851 (National Center for Advancing Translational Sciences (NCATS), 2009) are described below.

Out of some 16,000 compounds screened, about 5,700 (36%) were called active. About 24% were inconclusive and are not listed. This is one part of the list. Unmarked numbers belong to inactive results. Calls come from the whole dose curve; as a rule, active = well fitted curve in the direction sought with a large enough effect; inconclusive = small, poorly fitted or top-dose-only effect, or effect the other way; inactive = no such curve, though single readings can be large or run the other way.
% is set by controls: 0 for no effect and ±100 for the full control effect.

Cytochrome P450 1A2 (Homo sapiens), sequence (P05177 whole entry, looked up): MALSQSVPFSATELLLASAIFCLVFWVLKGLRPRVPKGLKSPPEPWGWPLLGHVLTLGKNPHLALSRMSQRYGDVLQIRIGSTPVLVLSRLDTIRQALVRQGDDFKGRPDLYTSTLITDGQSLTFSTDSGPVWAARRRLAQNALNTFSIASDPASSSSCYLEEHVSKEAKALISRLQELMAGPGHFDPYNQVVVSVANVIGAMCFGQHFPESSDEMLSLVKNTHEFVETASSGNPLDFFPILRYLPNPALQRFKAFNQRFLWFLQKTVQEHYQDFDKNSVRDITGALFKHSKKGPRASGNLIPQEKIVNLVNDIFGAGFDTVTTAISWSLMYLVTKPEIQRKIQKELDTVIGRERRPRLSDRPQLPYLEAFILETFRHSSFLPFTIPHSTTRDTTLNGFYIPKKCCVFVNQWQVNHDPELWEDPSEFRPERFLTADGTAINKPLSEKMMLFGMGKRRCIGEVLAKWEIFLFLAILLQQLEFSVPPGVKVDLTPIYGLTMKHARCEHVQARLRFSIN

This experiment concerns the target Cytochrome P450 1A2 (Homo sapiens) (UniProt P05177). Kind of experiment: Cytochrome panel assay with activity outcomes. As to conditions: recombinant CYP, pro-luciferin dealkylation, luminescence, p450-cyp1a2; series mostly up to 57.1 µM.
With `Nc1nc(SCC(=O)O)[nH]c(=O)c1N`, the activity, negative = inhibition is -10.3% [at 11.4 µM].

Regarding `Nc1nc2c(c(=O)[nH]1)N[C@H](CCNc1ccc(C(=O)O)cc1)CN2`, the activity, negative = inhibition was -4.28% [at 11.4 µM].

As for `Cc1cccc(Oc2ncc(-c3ccc(Cl)cc3)cn2)c1C`, the AC50 is 2240 nM (active).

Regarding `COc1ccc(C(=O)n2nc(-c3ccccc3)nc2SC)cc1`, the half-maximal activity concentration (AC50) was 562 nM (active).

As for `Cc1cccc(-n2c(Cn3nc(C)c([N+](=O)[O-])c3C)n[nH]c2=S)c1`, the AC50 result was “inactive”.

As for `O=C(NCc1ccccc1)c1ccc(S(=O)(=O)N2CCCc3ccccc32)cc1`, the AC50 result is “inactive”.

As for `C[C@H](c1ccccc1)N1C(=O)[C@H]2[C@@H]3[C@H](O)[C@H](O)CC(=O)[C@H]3CC[C@H]2C1=O`, the activity, negative = inhibition is -6.45% [at 11.4 µM].

Turning to `O=C(NNc1cccc(Cl)n1)Nc1ccccc1Cl`, the AC50 was 2510 nM (active).

As to `COc1ccc(NC(=O)C2CC(=O)NC3=C2C(=O)CC(C)(C)C3)cc1` (stereo unspecified), the AC50 result was “inactive”.

`CCCCCCCCCCCCCCCCCCOC[C@@H](COP(=O)([O-])OCC[N+](C)(C)C)OC`: the AC50 result was “inactive”.

Regarding `COCCCN1C(=O)C(=O)/C(=C(/O)c2ccc(OC)cc2C)C1c1cccnc1` (stereo unspecified), the AC50 entry is “inactive”.

Consider `CCC(=O)Nc1cc2c(cc1C(=O)c1ccccc1)OCCO2`, for which the AC50 was 25100 nM (active).

Turning to `CO[C@H]1COC(=O)CCC[C@H](C)[C@H](OC)COC(=O)C/C=C\[C@@H]1C`, the activity, negative = inhibition is -3.93% [at 11.4 µM].

`CCc1cc2c(Sc3nc4ccccc4s3)ncnc2s1`: the AC50 was 1580 nM (active).

`COC(=O)c1c(-c2cc(OC)c(OC)c(OC)c2)c2ccnc(OCc3ncccn3)c2c(=O)n1Cc1ccnc(C)c1`: the AC50 entry was “inactive”.

In the case of `O=C(Nc1ccccc1)c1cc([N+](=O)[O-])ccc1Cl`, the AC50 is 631 nM (active).

As for `Cn1cccc1C(=O)N1CCC[C@@]2(CCN(Cc3cc(C(F)(F)F)cc(C(F)(F)F)c3)C2)C1`, the AC50 result is “inactive”.

For `CCCCOC(=O)C1=C(C)Nc2ncnn2C1c1cc(OC)ccc1OC` (stereo unspecified), the AC50 entry was “inactive”.

As to `CC(=O)C1=NOC(CNC(=O)c2c(-c3ccccc3Cl)noc2C)C1` (stereo unspecified), the AC50 entry was “inactive”.

With `O=C1O[C@@H]([C@H](O)[C@H](O)[C@H](O)CO)[C@@H](O)[C@@H]1O`, the activity, negative = inhibition is -12.7% [at 11.4 µM].

As to `O=c1[nH][nH]c(C(F)(F)F)c1C=Nc1ccccc1`, the AC50 was 4470 nM (active).

`CCOc1cc(NC(=S)NCC2CCCO2)c(OCC)cc1NC(=O)c1ccccc1C` (stereo unspecified): the AC50 result is “inactive”.

Consider `COCCCNC(=O)/C=C/c1cccc(Cl)c1`, for which the AC50 was 6310 nM (active).

With `CC(C)C(=O)Nc1cc2c(cc1C(=O)c1ccccc1)OCCO2`, the AC50 was 14100 nM (active).

In the case of `c1ccc2c(N3CCOCC3)nc(-c3ccoc3)nc2c1`, the AC50 is 1260 nM (active).

Turning to `Cc1cc(C)c2c(N)c3ccccc3nc2n1`, the AC50 is 2240 nM (active).

`CN(C)c1ccnc(Oc2ccc(Cl)cc2)c1C#N`: the AC50 was 2510 nM (active).

For the molecule `S=c1c2[nH]cnc2ncn1CCSc1ncnc2nc[nH]c12`, the activity, negative = inhibition was -16.9% [at 11.4 µM].

Consider `C/C(CCN1CCc2nc(-c3ccccc3)c(-c3ccccc3)cc2C1)=N\O[C@@H](C)c1cn([C@@H]2COC[C@@H]2O)nn1`, for which the activity, negative = inhibition was -3.92% [at 11.4 µM].

On to `CCCCOc1ccc(CN2CCC(O)CC2)cc1`, for which the AC50 entry was “inactive”.

Consider `CC(C)CO/N=C1/C[C@@H](O)[C@@H](O)[C@@H]2[C@@H]3C(=O)N(C[C@@H]4CCCO4)C(=O)[C@H]3CC[C@@H]12`, for which the activity, negative = inhibition is -0.346% [at 11.4 µM].

In the case of `Cc1cc(C)c2c(-n3cccc3)nn(CC#N)c2n1`, the AC50 was 2510 nM (active).

Consider `Cc1cccc(Oc2ncnc3onc(C)c23)c1C`, for which the AC50 was 17800 nM (active).

`C[C@@H](Cc1cccc(C(F)(F)F)c1)NCCOC(=O)c1ccccc1`: the AC50 is 794 nM (active).

Consider `CN(N=O)c1ccc(/C=C\c2ccnc3ccccc23)cc1`, for which the half-maximal activity concentration (AC50) was 158 nM (active).

As to `CC(C)[C@H](N)c1nnc(SCc2ccc(Cl)cc2)o1`, the AC50 is 794 nM (active).

As for `Cc1ccc2nc(Nc3ccccc3O)nc(-c3ccccc3)c2c1`, the concentration at half-maximal activity (AC50) is 1780 nM (active).

Take `COc1ccccc1-c1cc(Nc2ccn[nH]2)ncn1`: the AC50 was 631 nM (active).

On to `Cc1cc(C)c2c(-n3cccc3)n[nH]c2n1`, for which the AC50 is 3550 nM (active).

Regarding `CCOc1ccc(-n2c(SCC(=O)Nc3ccc(OC)cc3OC)nc3c(c2=O)SCC3)cc1`, the AC50 result is “inactive”.

For the molecule `N#Cc1c(-c2ccc3c(c2)OCO3)ccn2nc(-c3cccc(C(F)(F)F)c3)nc12`, the AC50 is 56.2 nM (active).

Turning to `O[C@@H](c1cc([C@@]23C[C@H]4CC[C@@H]2C[C@H](C4)C3)nc2c(Cl)cc(Cl)cc12)[C@@H]1CCCCN1`, the activity, negative = inhibition was -10.5% [at 2.29 µM].

For `COc1ccccc1-c1cc(C(F)(F)F)nc(S(=O)(=O)CCCC(=O)NC(C)C)n1`, the AC50 was 2000 nM (active).

For `O=c1oc(-c2ccco2)nc2c1cnn2-c1ccccc1`, the AC50 was 2000 nM (active).

Regarding `Cc1ccc(/C=C2\Sc3ccccc3C2=O)s1`, the AC50 was 1780 nM (active).

As to `Cc1scc2c1N(C(=O)CN1CCN(C)CC1)c1ccccc1NC2=O`, the AC50 result is “inactive”.

For `O=C(Nc1cc(Sc2ccccn2)cc([N+](=O)[O-])c1)c1ccc([N+](=O)[O-])cc1`, the AC50 is 3160 nM (active).

On to `Clc1cccc(CSc2nnc(-c3sccc3-n3cccc3)o2)c1`, for which the AC50 was 2510 nM (active).

On to `N#CCCn1c(=O)c(-c2cc(F)cc(F)c2)nc2cnc(Oc3ccccc3)nc21`, for which the half-maximal activity concentration (AC50) is 2000 nM (active).

`COc1cc(NC(=S)Nc2ccc(S(=O)(=O)N3CCOCC3)cc2)cc(OC)c1OC`: the AC50 was 2510 nM (active).

For `Clc1ccc2[nH]cc(-c3nnnn3-c3ccccc3)c2c1`, the AC50 is 7940 nM (active).

As for `CCCC(=O)n1nc(-c2cccnc2)nc1N`, the AC50 is 5010 nM (active).

Take `COc1ccc(CCN(C)CCc2ccc(OC)c(OC)c2)cc1OC`: the AC50 entry was “inactive”.

In the case of `NOCC(=O)O`, the AC50 result was “inactive”.

As to `COc1ccc2oc(-c3ccc(C)c(NC(=O)c4ccc(N5CCOCC5)c([N+](=O)[O-])c4)c3)nc2c1`, the AC50 result is “inactive”.

For the molecule `O=c1[nH][nH]c(C(F)(F)F)c1C=Nc1cccc(Cl)c1`, the AC50 is 12600 nM (active).

As for `O=C(Nc1ccccc1)N1CCC2(CC1)CCN(C(=O)c1csnn1)CC2`, the AC50 result was “inactive”.

Regarding `CCSc1nc2sc3c(c2c(=O)[nH]1)CC(C)(CC)OC3` (stereo unspecified), the AC50 entry was “inactive”.

Take `N#Cc1nc(COc2ccccc2Cl)oc1NCc1ccco1`: the AC50 was 14100 nM (active).

As for `Cc1cc(C)c(NC(=O)C2CCCN2C)c(C)c1` (stereo unspecified), the AC50 result was “inactive”.

Turning to `CO[C@@H]1COC(=O)CC=C[C@@H](C)[C@@H]2C=C[C@H](O)[C@@H](COC(=O)C/C=C\[C@H]1C)O2`, the activity, negative = inhibition is -1.42% [at 11.4 µM].

Turning to `Cn1c(O)c(C(C#N)=C2N=c3ccccc3=N2)c2ccccc21`, the AC50 was 1580 nM (active).

Turning to `NCCSS(=O)(=O)CCN`, the activity, negative = inhibition was -17.1% [at 2.29 µM].

As to `CC(C)CCNC(=S)NC1CCCC1`, the concentration at half-maximal activity (AC50) was 14100 nM (active).

As to `COc1nnc(OC)c2ccccc12`, the AC50 was 2510 nM (active).

In the case of `O=C(O)C/C(=C\c1ccccc1)C(=O)O`, the activity, negative = inhibition was -13% [at 11.4 µM].

As to `CN1CCc2c(cc(O)c(O)c2Cl)[C@H](c2cccc(Cl)c2)C1`, the AC50 result was “inactive”.

Take `CC(=C/c1ccccc1)/C=N/n1cnnc1`: the AC50 is 2000 nM (active).

Take `COCC(=O)N1CCC2(CCCN(c3ccncc3)C2)CC1`: the AC50 entry was “inactive”.

`CCC(=O)n1nc(-c2ccc(OC)cc2)nc1N`: the AC50 was 2000 nM (active).

As for `O=c1[nH][nH]c(C(F)(F)F)c1C=Nc1ccccc1Cl`, the AC50 is 14100 nM (active).

With `CO[C@@H]1/C=C\CC(=O)N[C@@H](C)C(=O)OC[C@@H](OC)[C@H](C)CCCC(=O)OC[C@H]1C`, the activity, negative = inhibition is 0.281% [at 11.4 µM].

Regarding `C[C@@H](CCc1ccccc1)NC[C@H](O)c1ccc(O)c(C(N)=O)c1`, the activity, negative = inhibition is -17.9% [at 25.6 µM].

`O=C(O)CN=C1NC2(CCCC2)Cc2ccccc21`: the AC50 entry was “inactive”.

As to `Cc1ncc(CSC(=N)N)n1Cc1ccccc1`, the activity, negative = inhibition was -2.06% [at 11.4 µM].

With `COc1ccccc1NC(=O)Nc1nnc(-c2ccco2)s1`, the AC50 is 2000 nM (active).

Regarding `CCN(CC)c1ncnc2c1sc1nc(C)cc(C)c12`, the AC50 is 1410 nM (active).

Turning to `Cc1cccc(C)c1OC1(c2ccccc2)OC(=O)c2ccccc21` (stereo unspecified), the AC50 is 20000 nM (active).

Consider `O=C(O)c1ccccc1-c1ccccc1C(=O)Nc1ccccc1`, for which the AC50 entry was “inactive”.

Regarding `COC(=O)C1CC1C(NC(=O)[C@H]1CCCCN1)c1ccccc1` (stereo partly specified), the AC50 result is “inactive”.

For the molecule `CN(C)S(=O)(=O)c1ccc(Nc2ccc(O)c3c2C(=O)c2c([N+](=O)[O-])ccc(O)c2C3=O)cc1`, the AC50 is 126 nM (active).

On to `C[C@@]12CCC(=O)C=C1CC[C@@H]1[C@@H]2[C@H](O)C[C@]2(C)[C@@H]1CC[C@]2(O)C(=O)COC(=O)CCC(=O)O`, for which the AC50 entry is “inactive”.

With `O=C(OCc1nc2ccccc2[nH]1)C12CC3CC(CC(C3)C1)C2`, the half-maximal activity concentration (AC50) is 22400 nM (active).

`CC(C)=CCC/C(C)=C/CO/N=C1/C[C@@H](O)[C@@H](O)[C@@H]2[C@@H]3C(=O)N(C4CCCCC4)C(=O)[C@H]3CC[C@@H]12`: the activity, negative = inhibition is -3% [at 11.4 µM].

For the molecule `C[C@H](N)C(=O)O`, the AC50 entry was “inactive”.

As for `CSc1ccccc1NC(=O)CSCc1ccc(C)cc1`, the AC50 is 7080 nM (active).

For the molecule `COC(=O)N1CCC2(CCN(Cc3nccs3)CC2)CC1`, the AC50 result is “inactive”.

`C[C@H](C(=O)c1ccccc1)[C@@H](c1ccccc1)N1CCOCC1`: the activity, negative = inhibition was -14.9% [at 11.4 µM].

In the case of `O=C(c1n[nH]c(=O)c2ccccc12)N1CCN(C2c3ccccc3-c3ccccc32)CC1`, the AC50 is 15800 nM (active).

In the case of `O=C(NC12CC3CC(CC(C3)C1)C2)C12CC3CC(C1)CC(n1cnc(Cl)n1)(C3)C2`, the AC50 result was “inactive”.

Take `C=CCn1c(=O)c(C(=O)NCCN(CC)CC)c(O)c2ccccc21`: the concentration at half-maximal activity (AC50) is 1410 nM (active).
